In the supplement of paper PMC4206461:

Each compound was assayed on Pseudomonas aeruginosa PA14 dppA1-A5 penta mutant + pBBR5.DppA1 (PA14_58350) (assay: respiration area under curve with compound as sole nitrogen source, 24 h (OmniLog AUC (arbitrary units)); higher = more respiration / better utilisation as nitrogen source, active = 2000 or more).
Description: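 Biolog Phenotype MicroArray plates PM6-PM8: each di/tripeptide is the sole nitrogen source. Tetrazolium reduction was read in the OmniLog for 24 h at 37°C and summarised as area under the respiration curve (arbitrary units). Values below 2000 count as no respiration. Strain is the SBP penta mutant complemented with DppA1 on a plasmid under its native promoter. Lys/His/Cys peptides are excluded.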

Compound | respiration area under curve
CC(C)[C@H](NC(=O)[C@@H](N)Cc1c[nH]c2ccccc12)C(=O)O (plate: PM8) | 1060 (inactive)
CC(C)[C@H](NC(=O)[C@@H](N)Cc1ccc(O)cc1)C(=O)O (plate: PM8) | 6630 (active)
NCC(=O)N[C@@H](CC(N)=O)C(=O)O (plate: PM8) | 14300 (active)
NCC(=O)NCC(=O)O (plate: PM6) | 2050 (active)
C[C@H](NC(=O)[C@@H](N)[C@@H](C)O)C(=O)O (plate: PM7) | 8470 (active)
CC(C)C[C@H](NC(=O)[C@@H]1CCCN1)C(=O)O (plate: PM7) | 5560 (active)
CC(C)C[C@H](NC(=O)[C@@H](N)[C@@H](C)O)C(=O)O (plate: PM7) | 4760 (active)
CC[C@H](C)[C@H](NC(=O)[C@@H](N)CC(C)C)C(=O)O (plate: PM6) | 3910 (active)
NCC(=O)N[C@@H](Cc1c[nH]c2ccccc12)C(=O)O (plate: PM6) | 49.2 (inactive)
CC(C)[C@H](NC(=O)[C@@H](N)CC(=O)O)C(=O)O (plate: PM6) | 1900 (inactive)
CC(C)[C@H](N)C(=O)N[C@H](C(=O)O)C(C)C (plate: PM7) | 6680 (active)
C[C@H](NC(=O)[C@@H](N)CO)C(=O)O (plate: PM7) | 9020 (active)
NC(N)=NCCC[C@H](N)C(=O)N[C@@H](Cc1ccc(O)cc1)C(=O)O (plate: PM6) | 8490 (active)
CC[C@H](C)[C@H](NC(=O)[C@@H](N)CCCN=C(N)N)C(=O)O (plate: PM6) | 8150 (active)
N[C@@H](Cc1ccccc1)C(=O)N[C@@H](Cc1c[nH]c2ccccc12)C(=O)O (plate: PM7) | 389 (inactive)
N[C@@H](Cc1ccc(O)cc1)C(=O)N[C@@H](Cc1ccccc1)C(=O)O (plate: PM7) | 6470 (active)
NC(=O)CC[C@H](N)C(=O)NCC(=O)O (plate: PM6) | 5240 (active)
CC(NC(=O)C(N)CC(=O)O)C(=O)O (stereo not given) (plate: PM8) | 6890 (active)
CC(C)[C@H](NC(=O)CN)C(=O)O (plate: PM6) | 1820 (inactive)
CC(C)[C@H](N)C(=O)N[C@@H](C)C(=O)O (plate: PM8) | 4740 (active)

Compound | respiration area under curve
C[C@@H](N)C(=O)NCC(=O)NCC(=O)O (plate: PM8) | 46.7 (inactive)
N[C@@H](Cc1ccccc1)C(=O)N[C@@H](CCC(=O)O)C(=O)O (plate: PM8) | 2880 (active)
CSCCC(NC(=O)C(N)C(C)C)C(=O)O (stereo not given) (plate: PM8) | 2570 (active)
CSCC[C@H](NC(=O)[C@@H](N)CCCN=C(N)N)C(=O)O (plate: PM6) | 9220 (active)
C[C@@H](O)[C@H](NC(=O)CN)C(=O)O (plate: PM6) | 2750 (active)
O=C(O)[C@H](Cc1c[nH]c2ccccc12)NC(=O)[C@@H]1CCCN1 (plate: PM8) | 1320 (inactive)
CC(C)C[C@H](NC(=O)[C@@H](N)CC(=O)O)C(=O)O (plate: PM6) | 984 (inactive)
CC(C)[C@H](N)C(=O)NCC(=O)O (plate: PM7) | 6900 (active)
CSCC[C@H](NC(=O)[C@@H](N)CO)C(=O)O (plate: PM7) | 2590 (active)
O=C(O)CC(NC(=O)C1CCCN1)C(=O)O (stereo not given) (plate: PM7) | 2970 (active)
N[C@@H](Cc1c[nH]c2ccccc12)C(=O)NCC(=O)O (plate: PM7) | 1010 (inactive)
N[C@@H](Cc1ccccc1)C(=O)NCC(=O)O (plate: PM7) | 6420 (active)
C[C@H](O)[C@@H](NC(=O)CN)C(=O)O (plate: PM8) | 0 (inactive)
N[C@@H](Cc1c[nH]c2ccccc12)C(=O)N[C@@H](Cc1ccc(O)cc1)C(=O)O (plate: PM7) | 292 (inactive)
NCC(=O)NCC(=O)NCC(=O)O (plate: PM8) | 940 (inactive)
C[C@H](NC(=O)[C@@H](N)Cc1ccc(O)cc1)C(=O)O (plate: PM7) | 10300 (active)
C[C@H](N)C(=O)N[C@@H](CC(=O)O)C(=O)O (plate: PM8) | 9070 (active)
NC(N)=NCCC[C@H](N)C(=O)N[C@@H](Cc1ccccc1)C(=O)O (plate: PM6) | 7570 (active)
C[C@H](N)C(=O)NCC(=O)O (plate: PM6) | 6240 (active)
C[C@@H](O)[C@H](N)C(=O)N1CCC[C@H]1C(=O)O (plate: PM7) | 10700 (active)
